# Measured values reported in PubChem BioAssay AID894 (National Center for Advancing Translational Sciences (NCATS), 2007).
# About 6,500 (4.3%) of roughly 150,000 compounds were called active. Inconclusive results (about 12%) are left out. Many of the other results were omitted from the sample, so actives are more common in it than they were. Values without a mark were called inactive. Calls follow the shape of the dose curve; as a rule, active = well fitted inhibition curve with a large enough effect (not every such curve was filed as active); inconclusive = small, poorly fitted or top-dose-only effect, or another doubt; inactive = no such curve, though single readings can be large or run the other way.
# Biological target: 15-hydroxyprostaglandin dehydrogenase [NAD(+)] (Homo sapiens) (UniProt P15428)
# Assay: qHTS Assay for Inhibitors of HPGD (15-Hydroxyprostaglandin Dehydrogenase)
# Conditions: purified HPGD, NADH fluorescence kinetic, PGE2 substrate; activity change, negative = inhibition: active compounds read low
# Description: Human 15-Hydroxyprostaglandin dehydrogenase (HPGD) catalyzes the inactivation of prostaglandin E2, and plays a major role in cancer biology by antagonizing the oncogenic potential of cyclooxygenase type 2 (COX2). Assays are available, based on absorbance/fluorescence increase of NADH with the substrate 15-OH prostaglandin E2. References 1. Myung SJ, Rerko RM, Yan M, Platzer P, Guda K, Dotson A, Lawrence E, Dannenberg AJ, Lovgren AK, Luo G, Pretlow TP, Newman RA, Willis J, Dawson D, Markowitz SD. 15-Hydroxyprostaglandin dehydrogenase is an in vivo suppressor of colon tumorigenesis. […] 2. Yan M, Rerko RM, Platzer P, Dawson D, Willis J, Tong M, Lawrence E, Lutterbaugh J, Lu S, Willson JK, Luo G, Hensold J, Tai HH, Wilson K, Markowitz SD. 15-Hydroxyprostaglandin dehydrogenase, a COX-2 oncogene antagonist, is a TGF-beta-induced suppressor of human gastrointestinal cancers. Proc Natl Acad Sci U S A. 2004 Dec 14;101(50):17468-73. 3. Yang L, Amann JM, Kikuchi T, Porta R, Guix M, Gonzalez A, Park KH, Billheimer D, Arteaga CL, Tai HH, Dubois R, Carbone DP, Johnson DH. Inhibition of Epidermal Growth Factor Receptor Signaling Elevates 15-Hydroxyprostaglandin Dehydrogenase in Non-Small-Cell Lung Cancer. Cancer Res. 2007 Jun 15;67(12):5587-5593. Inhibition of HPGD activity was screened by utilizing prostaglandin as an electron donor and NAD+ as an electron acceptor/cofactor. An increase in the fluorescence intensity due to conversion of NAD+ to NADH was used to measure the enzyme activity. NIH Chemical Genomics Center [NCGC] Structural Genomics Consortium [SGC]
# Buffer: 50 mM Tris-HCl, 0.01% Tween 20, pH 8. Enzyme Buffer: 50 mM Tris-HCl, 0.5 mM NAD+ and 0.01% Tween 20, pH 8. Reagents/Controls: Buffer in columns 3 and 4 as negative control (no enzyme). Substrate/cofactor solution: 1 mM NAD+ and 30 uM prostaglandin (Sigma, prostaglandin E2, # P5640) final concentrations dispensed throughout the plate. Enzyme: 20 nM HPGD final concentration in columns 1, 2, 5-48. Column 1 and 2 is neutral (100% activity). A titration of control inhibitor GW5074 (G6416 Sigma-Aldrich, St. Louis, MO) top concentration 10 mM in DMSO, then 1:2 dilution for a total of 16 concentrations in duplicate) was pin-transferred into column 2. Assay Steps: Three uL of enzyme were dispensed to 1536-well Greiner black solid bottom plates. Compounds and control inhibitor (23 nL) were transferred via Kalypsys PinTool. The plates were incubated for 15 min at room temperature, and then 1 uL of substrate/cofactor solution was added to start the reaction. The plates were immediately transferred to and read 5 times every 30 seconds on ViewLux High-throughput CCD imager (Perkin-Elmer) using 360 nm excitation and 450 nm emission fluorescence protocol. The fluorescence intensity difference between the last and the first time points was used to compute reaction progress.
# % is scaled to controls: 0 for no effect and ±100 for the full control effect; potency is read from the fitted curve at half-maximal effect.
# 15-hydroxyprostaglandin dehydrogenase [NAD(+)] (Homo sapiens), sequence (P15428 whole entry, looked up): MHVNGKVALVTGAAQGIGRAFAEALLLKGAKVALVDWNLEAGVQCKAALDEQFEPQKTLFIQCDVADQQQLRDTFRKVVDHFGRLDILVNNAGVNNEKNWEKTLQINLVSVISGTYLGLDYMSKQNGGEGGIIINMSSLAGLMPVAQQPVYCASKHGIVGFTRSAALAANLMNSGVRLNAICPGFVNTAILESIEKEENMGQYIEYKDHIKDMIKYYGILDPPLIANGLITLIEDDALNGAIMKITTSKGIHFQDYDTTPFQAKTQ
Structure (SMILES),Potency,"activity change, negative = inhibition"
O=C(Nc1nc(-c2ccncc2)cs1)C1COc2ccccc2O1 (stereo not drawn),7.94 µM (active),
O=[N+]([O-])c1cc(C(F)(F)F)ccc1NN=C1CCCC1,,-7.57%
O=C(NC(Nc1nc2ccc([N+](=O)[O-])cc2s1)(C(F)(F)F)C(F)(F)F)c1ccccc1,,-5.24%
CCCCNC(=O)CSc1nc2ccc(NC(=O)CSc3nnc(N)s3)cc2s1,5.01 µM (active),
Cc1cc(N2CCOCC2)nc(-c2ccc(Br)cc2)n1,,-7.33%
COCCCNC(=O)COc1cc(C)c(Cl)c(C)c1,,-21.9%
Cc1ccc(CCCOC(=O)C[N+]2(C)CCCC2)cc1,,-8.3%
CCc1ccccc1NC(=O)c1cccs1,,-5.77%
CCC(CC)C(=O)Nc1cccc(C(=O)N2CCCC2)c1,,-4.19%
CCCC(NC(=O)c1ccco1)c1nc2ccccc2[nH]1 (stereo not drawn),,-3.61%
COc1cccc(CNCCc2c[nH]c3ccccc23)c1OCc1ccccc1F,,-4.46%
Cc1nnc(OCC(=O)NCCC2=CCCCC2)c2ccccc12,,-17.6%
COc1cccc(NC(=S)NCc2ccccn2)c1,,-28.2%
CC[C@H](C)[C@@H](NC(=O)O[C@@H]1C(=O)c2cc(OC)ccc2O[C@H]1c1cccc(OC)c1)C(=O)OC,,-14.9%
Cc1ccc(C2=NN(C(=O)CSc3nc(N)cc(N)n3)C(c3ccco3)C2)cc1 (stereo not drawn),,-20.9%
Cc1ccsc1/C=N/n1c(=S)[nH]nc(C)c1=O,,-6.69%
O=C(Nc1cccc(C(=O)N2CCCC2)c1)c1ccccc1,,-13.5%
COC(=O)c1ccc(NC(=O)CSc2nnc(CNc3ccc(OC)cc3)n2C)cc1,,-6.05%
Cc1nc2ccccc2n1CC(=O)N/N=C/c1cccs1,,-4.95%
COc1ccc2c(c1)CCc1c(C(=O)N3CCCC3)noc1-2,20 µM (active),
Cc1ccc(C2C3=C(Nc4[nH]n(-c5ccccc5)c(=O)c42)c2ccccc2C3=O)cc1 (stereo not drawn),,-23.6%
CCCn1c(C(O)c2ccc(OCC)cc2)nc2ccccc21 (stereo not drawn),,-9.25%
CCOc1cccc(NC(=O)C2CCCN(S(=O)(=O)c3ccc(OC)cc3)C2)c1 (stereo not drawn),,-17%
O=C(NNc1ccccn1)c1ccc(Cl)nc1,,-23%

Structure (SMILES),Potency,"activity change, negative = inhibition"
Cc1ccc(C)c(OCC(=O)N2CCN(C(=O)c3ccco3)CC2)c1,,1.99%
c1ccc(-c2nnc3n2NC(c2ccc4c(c2)OCO4)S3)cc1 (stereo not drawn),14.1 µM (active),
CCC(=O)/C=C1\Sc2ccccc2N1CC,,-16.1%
Cc1cc(C(=O)Nc2c(C)n(C)n(-c3ccccc3)c2=O)cs1,,-6.25%
COc1cc2c3c(c1)/C(=C1/SC(=S)NC1=O)C(=O)N3C(C)(C)C=C2C,,-26.1%
C/C(=C\c1ccccc1)C1NC(=O)c2c(sc3c2CCCC3)N1 (stereo not drawn),,-3.55%
C=CCn1c(CC(=O)Nc2cccc(OC)c2)nnc1SCC(=O)NC1CCCCC1,,-4.23%
CCC(C)NC(=O)c1cc(Cl)ccc1OC (stereo not drawn),,-11.4%
COC(=O)c1cc(C(=O)N(Cc2ccccc2)c2ccccn2)cc([N+](=O)[O-])c1,,-15.3%
CSc1c(SCc2ccccc2)cnn(Cc2ccccc2)c1=O,25.1 µM (active),
COc1cccc(/C=N/NC(=O)c2[nH]nc3c2CCc2ccccc2-3)c1O,35.5 µM (active),
Cc1ccnc(SCCn2c(Br)nc3c2c(=O)[nH]c(=O)n3C)n1,,-9.47%
Cc1ccc(S(=O)(=O)N(C)C)cc1NC(=O)/C=C/c1cccs1,,-12.9%
COc1cc(OC)cc(-c2nc3nc(C)c(CCC(=O)NCc4ccco4)c(C)n3n2)c1,,-10.9%
CCOC(=O)c1[nH]c2c(c1-c1ccccc1)C(=O)CC(c1ccc(Cl)cc1)C2 (stereo not drawn),,-2.93%
CNC(=O)/C(C#N)=C/c1c(F)cccc1Cl,,-9.42%
O=C(CSc1nc(-c2ccco2)cc(C(F)(F)F)n1)N1CCc2ccccc2C1,2.24 µM (active),
COc1ccc2c(c1)CCc1c(C(=O)N3CCc4ccccc4C3)noc1-2,17.8 µM (active),
Cc1cn(C2OC[C@@H](O)[C@@H]2CO)c(=O)[nH]c1=O (stereo partly drawn),,-7.64%
CC(NC(=O)COC(=O)C1CCN(S(=O)(=O)c2ccccc2C(F)(F)F)CC1)c1ccccc1 (stereo not drawn),,-6.33%
CCOC(=O)c1nnn(-c2nonc2OC)c1-c1ccccc1,8.91 µM (active),
CCOC(=O)Cc1csc(SCC(=O)NC(C)C23CC4CC(CC(C4)C2)C3)n1 (stereo not drawn),,-15.9%
CCOC(=O)c1cccnc1NC(=O)c1ccncc1,,-2.52%
COc1ccc(-c2nc3c(c4c2C[C@H](c2ccccc2)OC4)CN(C(=O)c2ccco2)CC3)c(C)c1,,-11.6%
